Test results published in PubChem BioAssay AID651605 (National Center for Advancing Translational Sciences (NCATS), 2012).
Several values for one entry are separate records, joined by “and”; a condition that tells them apart may be missing. Equal entries are not always repeated. Inconclusive results are not listed. Unmarked numbers belong to inactive results. Activity calls are given as the source filed them. The call rests on the fitted dose curve; in most records, active means well fitted inhibition curve with a large enough effect; inconclusive means small, poorly fitted or top-dose-only effect; inactive means flat fitted curve, though single readings scatter.

biological target: Ubiquitin carboxyl-terminal hydrolase 1 (Homo sapiens) (UniProt O94782); assay: Inhibitors of USP1/UAF1: SAR in Primary Assay; details: Recombinant USP1/UAF1, Ub-Rhodamine cleavage fluorescence; series mostly up to 57.1 µM; activity change, negative = inhibition: at the top concentration
Sequence (O94782 whole entry, looked up): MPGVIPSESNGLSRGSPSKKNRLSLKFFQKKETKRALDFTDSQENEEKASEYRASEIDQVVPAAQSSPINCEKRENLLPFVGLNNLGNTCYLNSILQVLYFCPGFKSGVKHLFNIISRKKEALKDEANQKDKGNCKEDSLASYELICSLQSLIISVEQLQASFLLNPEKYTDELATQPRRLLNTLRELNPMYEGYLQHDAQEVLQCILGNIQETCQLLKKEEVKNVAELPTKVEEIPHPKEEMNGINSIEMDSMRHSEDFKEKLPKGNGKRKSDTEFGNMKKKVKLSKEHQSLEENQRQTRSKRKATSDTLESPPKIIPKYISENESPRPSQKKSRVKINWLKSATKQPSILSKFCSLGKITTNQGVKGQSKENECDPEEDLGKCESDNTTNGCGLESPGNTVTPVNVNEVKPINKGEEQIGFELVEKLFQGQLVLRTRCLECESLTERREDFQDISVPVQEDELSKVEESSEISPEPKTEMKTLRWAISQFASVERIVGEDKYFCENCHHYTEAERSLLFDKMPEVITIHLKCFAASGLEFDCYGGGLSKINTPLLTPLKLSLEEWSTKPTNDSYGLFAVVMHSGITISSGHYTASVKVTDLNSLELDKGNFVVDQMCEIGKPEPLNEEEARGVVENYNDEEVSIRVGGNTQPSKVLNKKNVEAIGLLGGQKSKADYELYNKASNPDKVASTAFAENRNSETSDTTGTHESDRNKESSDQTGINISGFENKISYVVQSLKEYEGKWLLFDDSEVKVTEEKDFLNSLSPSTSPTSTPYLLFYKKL
Description: Deubiquitinating enzymes (DUBs) are a class of enzymes that can cleave isopeptide bond formed between the C-terminal carboxylate of ubiquitin and a lysine side-chain amino group on the target protein. Among them, ubiquitin specific proteases (USPs) constitute the largest DUB family. Human USPs are emerging as promising targets for pharmacological intervention because of their connection to a number of human diseases, including prostate, colon and breast cancer (1, 2), pediatric acute lymphoblastic leukemia (3), and familial cylindromatosis (4). The advantage of inhibiting USPs lies in the potential specificity of therapeutic intervention that can lead to better efficacy and reduce nonspecific side effects. In a collaboration between the University of Delaware and the NIH Chemical Genomics Center, a high-throughput screen assay was developed to screen for USP1/UAF1 inhibitors (5). This assay was used to test the analogs that were synthesized based on SAR around the original hit. NIH Chemical Genomics Center [NCGC] NIH Molecular Libraries Probe Centers Network [MLPCN] MLPCN Grant: DA030552-01 Assay Submitter (PI): Zhihao Zhuang, University of Delaware 1. Priolo, C., et al. (2006) The isopeptidase USP2a protects human prostate cancer from apoptosis. Cancer Res 66, 8625-8632 2. Popov, N., et al. (2007) The ubiquitin-specific protease USP28 is required for MYC stability. Nat Cell Biol 9, 765-774 3. De Pitta, C., et al. (2005) A leukemia-enriched cDNA microarray platform identifies new transcripts with relevance to the biology of pediatric acute lymphoblastic leukemia. Haematologica 90, 890-898 4. Kovalenko, A., et al. (2003) The tumour suppressor CYLD negatively regulates NF-kappaB signalling by deubiquitination. Nature 424, 801-805 5. Chen, J., et al. (2011) Selective and cell-active inhibitors of the USP1/ UAF1 deubiquitinase complex reverse cisplatin resistance in non-small cell lung cancer cells. Chem Bio 18(11):1390-400.
3 microliters of reagents (buffer in columns 3 and 4 as negative control and 1nM USP1/UAF1 complex in columns 1, 2, and 5-48) are dispensed into Greiner black solid bottom 1536-well assay plates. Compounds are then transferred via Kalypsys pin tool equipped with 1536-pin array (10nl slotted pins, V&P Scientific, San Diego, CA). Following an incubation step of 15 min at room temperature, 1ul of Ub-Rho substrate (150nM final concentration) is added to initiate the reaction. The plates are immediately centrifuged at 1000 rpm for 15 seconds, and subsequently transferred to a ViewLux high-throughput CCD imager (PerkinElmer) wherein kinetic measurements of fluorescence are acquired using 480 nm excitation/540 nm emission filter set (6 reads every 60 seconds, see Table 1). All reagents are diluted in an assay buffer consisting of 50mM HEPES (pH 7.8), 0.5mM EDTA, 0.1 mg/ml BSA, 1mM TCEP, and 0.01% Tween-20.

Question: With `Cc1cnc(-c2ccccc2C(C)C)nc1NCc1ccc(-c2cccc(S(N)(=O)=O)c2)cc1` as the compound, how does the Potency read?
Answer: Its Potency is 215 nM (active).

Question: With `Cc1cnc(-c2ccccc2N(C)C)nc1NCc1ccc(-c2cccnc2)cc1` as the compound, how does the Potency read?
Answer: The Potency was 429 nM (active).

Question: How did the Potency turn out when `Cc1cnc(-c2ccccc2C(F)F)nc1NCc1ccc(-c2cccnc2)cc1` was run?
Answer: Its Potency is 341 nM (active).

Question: `CSc1ccccc1-c1ncc(C)c(NCc2ccc(-c3cccnc3)cc2)n1` was tested. Which Potency did it give?
Answer: Its Potency is 541 nM (active).

Question: How did the Potency turn out when `CC(C)(Sc1ccc(CCN(CCCCC2CCCCC2)C(=O)NC2CCCCC2)cc1)C(=O)O` was run?
Answer: Its Potency is 24100 nM (active).

Question: Which Potency does the source give for `CCc1ccccc1-c1nc(NCc2ccc(-c3cccnc3)cc2)c2ccccc2n1` here?
Answer: Its Potency is 607 nM (active).

Question: Which Potency does the source give for `CC(C)c1ccccc1-c1ncc(F)c(NC(C)(C)c2ccc(-n3ccnn3)cc2)n1` here?
Answer: The Potency was 4820 nM (active).

Question: `FC(F)(F)c1ccccc1-c1nc(NCc2ccc(-c3cccnc3)cc2)c2[nH]cnc2n1` was tested. Which Potency did it give?
Answer: The Potency was 607 nM (active).

Question: `Cc1cnc(-c2ccccc2C2COC2)nc1NCc1ccc(-n2ccnn2)cc1` was tested. Which “activity change, negative = inhibition” value did it give?
Answer: Its value is -9.72%.

Question: How did the Potency turn out when `Cc1cnc(-c2ccccc2CO)nc1NCc1ccc(-c2cccnc2)cc1` was run?
Answer: The Potency was 8570 nM (active).

Question: `Brc1ccccc1-c1nc(NCc2ccc(-c3cccnc3)cc2)c2ccccc2n1` was tested. Which Potency did it give?
Answer: The Potency was 961 nM (active).

Question: For `CC(C)c1ccccc1-c1nc(NCc2ccc(-c3cccnc3)cc2)c2occc2n1`, which Potency is on record?
Answer: Its Potency is 152 nM (active).

Question: How did the Potency turn out when `CC(C)c1ccccc1-c1nc2c(c(NCc3ccc(-c4cccnc4)cc3)n1)CCNC2` was run?
Answer: Its Potency is 482 nM (active).

Question: For `Cc1ccccc1-c1nc(NCc2ccc(-c3cccnc3)cc2)c2ccccc2n1`, which Potency is on record?
Answer: The Potency was 482 nM (active).

Question: How did the Potency turn out when `CC(=O)c1ccccc1-c1ncc(C)c(NCc2ccc(-c3cccnc3)cc2)n1` was run?
Answer: Its Potency is 7640 nM (active).

Question: How did the Potency turn out when `FC(F)(F)c1ccccc1-c1nc(NCc2ccc(-c3cccnc3)cc2)c2sccc2n1` was run?
Answer: The Potency was 857 nM (active).

Question: `Cc1cnc(-c2ccccc2C(C)C)nc1NCC1CN(c2cccnc2)C1` was tested. Which Potency did it give?
Answer: Its Potency is 6810 nM (active).

Question: Which Potency does the source give for `COc1cnc(-c2ccccc2C(C)C)nc1NCc1ccc(-c2cccnc2)cc1` here?
Answer: The Potency was 42.9 nM (active).

Question: `Fc1cnc(-c2ccccc2C(F)F)nc1NCC1CCN(c2cnccn2)C1` (stereo not given) was tested. Which Potency did it give?
Answer: Its Potency is 21500 nM (active).

Question: `CC(C)c1ccccc1-c1ncc(F)c(NCC2CCN(c3cccnc3)CC2)n1` was tested. Which Potency did it give?
Answer: The Potency was 96.1 nM (active).

Question: How did the Potency turn out when `CC(C)c1ccccc1-c1ncc(F)c(NCc2ccc(-c3cccnc3)cc2)n1` was run?
Answer: Its Potency is 60.7 nM (active).

Question: Which Potency does the source give for `Cc1cnc(-c2ccccc2C(C)C)nc1NCc1ccc(-c2cn[nH]n2)cc1` here?
Answer: Its Potency is 242 nM (active).

Question: Which Potency does the source give for `FC(F)(F)c1ccccc1-c1nccc(NCc2ccc(-c3cccnc3)cc2)n1` here?
Answer: The Potency was 541 nM (active).

Question: `CC(C)c1ccccc1-c1ncc(F)c(NCc2ccc(-c3cccnc3)s2)n1` was tested. Which Potency did it give?
Answer: The Potency was 242 nM (active).

Question: Which Potency does the source give for `O=[N+]([O-])c1ccccc1-c1nc(NCc2ccc(-c3cccnc3)cc2)c2ccccc2n1` here?
Answer: Its Potency is 4290 nM (active).

Question: Which Potency does the source give for `Cc1ccc(-c2ccc(CNc3nc(-c4ccccc4C(C)C)nc4ccsc34)cc2)cn1` here?
Answer: Its Potency is 96.1 nM (active).

Question: How did the Potency turn out when `CSc1cnc(-c2ccccc2C(C)C)nc1NCc1ccc(-c2cccnc2)cc1` was run?
Answer: The Potency was 85.7 nM (active).

Question: `N#Cc1ccc(-c2nc(NCc3ccc(-c4ccnc(C(F)(F)F)c4)cc3)c3ccccc3n2)cc1` was tested. Which “activity change, negative = inhibition” value did it give?
Answer: The value was -19.2%.

Question: Which Potency does the source give for `CC(C)c1ccccc1-c1ncc(N)c(NCc2ccc(-c3cccnc3)cc2)n1` here?
Answer: Its Potency is 271 nM (active).

Question: With `FC(F)(F)c1ccccc1-c1nc(NCc2ccc(-c3cccnc3)cc2)c2ccccc2n1` as the compound, how does the Potency read?
Answer: The Potency was 607 nM (active).

Question: For `Cc1cnc(-c2ccccc2C(F)F)nc1NCc1ccc(-n2ccnn2)cc1`, which Potency is on record?
Answer: Its Potency is 482 nM (active).

Question: `CC(C)c1ccccc1-c1ncc(F)c(NC2(c3ccc(-c4cccnc4)cc3)CC2)n1` was tested. Which Potency did it give?
Answer: Its Potency is 38.3 nM (active) and 34.1 nM (active).

Question: How did the Potency turn out when `Cc1cnc(-c2ccccc2OC(C)C)nc1NCc1ccc(-n2ccnn2)cc1` was run?
Answer: Its Potency is 429 nM (active).

Question: With `CC(Nc1nc(-c2ccccc2C(F)(F)F)nc2ccccc12)c1ccc(-c2ccccc2)cc1` (stereo not given) as the compound, how does the Potency read?
Answer: Its Potency is 4820 nM (active).

Question: For `Cc1cnc(-c2ccccc2C(C)C)nc1NCC1CCN(C2COC2)CC1`, which Potency is on record?
Answer: The Potency was 15200 nM (active).

Question: `CC(Nc1nc(-c2ccccc2C(F)(F)F)nc2ccccc12)c1ccc(-c2ccncc2)cc1` (stereo not given) was tested. Which Potency did it give?
Answer: The Potency was 5410 nM (active).

Question: With `Cc1cnc(-c2ccccc2C2CC2)nc1NCc1ccc(-c2cccnc2)cc1` as the compound, how does the Potency read?
Answer: Its Potency is 341 nM (active).

Question: With `CC(C)c1ccccc1-c1nc(NCc2ccc(-c3cccnc3)cc2)c2cccn2n1` as the compound, how does the Potency read?
Answer: The Potency was 215 nM (active).

Question: `CC(C)c1ccccc1-c1nc(NCc2ccc(-c3cccnc3)cc2)c2ccsc2n1` was tested. Which Potency did it give?
Answer: The Potency was 242 nM (active).

Question: For `Cc1cnc(-c2ccccc2C(C)(C)C)nc1NCc1ccc(-n2ccnn2)cc1`, which Potency is on record?
Answer: The Potency was 136 nM (active).
